Bioassay records deposited in PubChem by Broad Institute.
NSD2 HMT inh: NSD2 histone methyltransferase inhibitors, primary screen, biochemical, AlphaScreen, single concentration, set 2. NSD2 peptide methylation, 120 min. Histone-lysine N-methyltransferase NSD2 (Homo sapiens), O96028. inhibition, % at 12.5 µM. 310,000 tested, 0.54% active; in the data active = inhibition above about 50%
RAD54 inh: inhibitors of human RAD54 branch migration, primary screen, biochemical, fluorescence, single point. DNA repair and recombination protein RAD54-like (Homo sapiens), Q92698. RAD54 Holliday junction branch migration, FAM/BHQ fluorescence. inhibition, % at 10.4 µM. 360,000 tested, 0.14% active. AID 602329, 2012;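 active = mean normalized replicate activity at least 40 and at least half of replicates scoring 40 or more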;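 note: 0% = median of neutral control wells and 100% = median of positive control wells; inhibitors cause a drop in the FAM fluorescence signal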
Target sequence (Q92698 whole entry, looked up): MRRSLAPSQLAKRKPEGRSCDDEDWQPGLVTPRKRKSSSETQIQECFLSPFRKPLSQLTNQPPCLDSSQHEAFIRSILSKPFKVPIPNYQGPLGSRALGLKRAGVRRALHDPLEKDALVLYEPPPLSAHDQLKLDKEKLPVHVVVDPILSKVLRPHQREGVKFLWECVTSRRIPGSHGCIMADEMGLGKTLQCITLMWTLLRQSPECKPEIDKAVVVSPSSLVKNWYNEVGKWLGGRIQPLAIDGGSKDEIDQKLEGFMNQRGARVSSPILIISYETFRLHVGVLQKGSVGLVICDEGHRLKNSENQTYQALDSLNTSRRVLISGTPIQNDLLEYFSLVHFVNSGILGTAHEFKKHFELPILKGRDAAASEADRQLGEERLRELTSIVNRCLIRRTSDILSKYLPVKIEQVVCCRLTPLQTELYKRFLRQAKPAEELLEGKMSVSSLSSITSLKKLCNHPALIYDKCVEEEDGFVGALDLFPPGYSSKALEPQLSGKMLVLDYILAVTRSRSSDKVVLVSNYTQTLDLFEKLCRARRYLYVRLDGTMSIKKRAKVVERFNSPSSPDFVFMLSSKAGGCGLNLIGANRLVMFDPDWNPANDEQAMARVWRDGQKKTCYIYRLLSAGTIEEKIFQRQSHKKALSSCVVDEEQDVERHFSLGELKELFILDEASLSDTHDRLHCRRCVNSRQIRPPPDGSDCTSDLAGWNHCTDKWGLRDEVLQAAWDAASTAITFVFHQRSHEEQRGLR
CASP6 VEID inh: human caspase-6 inhibitors, primary screen, biochemical, VEID-R110 fluorescence, single point, set 2. P55212. purified caspase-6, Z-VEID-R110 cleavage fluorescence. inhibition, % at 12.5 µM. 350,000 tested, 0.53% active. AID 686996, 2013;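 active = mean inhibition across replicates at least about 35%, with every replicate also reaching that limit, limit read from the data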;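 note: 0% = median of neutral control wells and 100% = no fluorescence left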
N-glyco inh: increase of ERlucT glycosylation luciferase signal, primary screen, N-linked glycosylation inhibitor project, D54 ERlucT cells, luminescence, set 2; D54 ERlucT glycosylation luciferase reporter, 24 h; percent of 100 nM tunicamycin response; reporter increase, % at 12.5 µM; 360,000 tested, 0.23% active;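 active = mean luciferase reporter signal, scaled so untreated is 0 and the glycosylation-blocking control 100, at or above a set limit in every replicate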;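 note: luciferase carries N-glycosylation sites so blocking glycosylation raises the light; 0% = median of neutral control wells and 100% = median of 100 nM tunicamycin wells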
RAD52 inh: RAD52 DNA annealing inhibitors, primary screen, biochemical, FRET, single point, set 2. DNA repair protein RAD52 homolog (Homo sapiens), P43351. AID 651710, 2012. inhibition, % at 18.7 µM. 360,000 tested, 0.46% active. recombinant RAD52 DNA annealing, FRET fluorescence;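 active = every replicate showing at least 50% inhibition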
The depositor's hits bear a star. In the library only some 1.2% were active in any assay of this set; here they are far more common.

What do the screens show for `Cc1ccccc1-c1cc2nc(NCCCN(C)C)n(C)c(=O)c2s1`?
NSD2 HMT inh: 1.4; RAD54 inh: 11.9; CASP6 VEID inh: -3.9; N-glyco inh: -0.2; RAD52 inh: 25.0

What do the screens show for `CC[n+]1ccc(/C=C2\Sc3ccccc3N2CCCS(=O)(=O)[O-])c2ccccc21`?
RAD54 inh: -12.1; CASP6 VEID inh: 0.6; N-glyco inh: 0.8; RAD52 inh: -48.7

Results for c1ccc(CN2CCC(Nc3nc(-c4cccnc4)nc4ccccc34)CC2)cc1 ?
NSD2 HMT inh: 1.6; RAD54 inh: 46.0; CASP6 VEID inh: 7.6; N-glyco inh: 39.6*; RAD52 inh: 27.6

Results for O=C1N/C(=C/c2cccn2-c2ccc(F)cc2)C(=O)N1Cc1ccccc1 ?
NSD2 HMT inh: -0.3; RAD54 inh: -4.9; N-glyco inh: -4.5

What do the screens show for `COc1ccccc1C#Cc1ccc([C@@H]2[C@@H](CO)N3CCCCN(C(=O)C4CCCC4)C[C@@H]23)cc1`?
RAD54 inh: -8.2; CASP6 VEID inh: 1.1; RAD52 inh: 26.8

Results for CCCn1c(=O)c(C(=O)OCC)c(O)c2cc(Br)ccc21 ?
NSD2 HMT inh: -1.0; N-glyco inh: 1.6

What do the screens show for `COc1ccc(-c2ccc(C3[C@@H]4CN(Cc5cc(OC)cc(OC)c5)C[C@H]3N4)cc2)cc1` (stereo not given in full)?
CASP6 VEID inh: 1.0; RAD52 inh: 66.4*

Results for C#CC[N+](C)(C)CCCCCCCCCCCC ?
NSD2 HMT inh: -1.5; CASP6 VEID inh: 2.9; N-glyco inh: 144.5*; RAD52 inh: 33.1

Results for COc1ccc2c3c(n(C)c2c1)[C@H](CO)NCC31CN(Cc2ccc(-c3ccccn3)cc2)C1 ?
RAD52 inh: 89.2*

How did O=C1CS/C(=N\N=C\c2ccco2)N1c1ccccc1 do in these assays?
NSD2 HMT inh: 2.4; CASP6 VEID inh: 57.3*; N-glyco inh: 2.2; RAD52 inh: -24.3

How did COc1ccc(NC(=O)N(C)C[C@@H]2Oc3c(NC(=O)c4ccncc4)cccc3C(=O)N([C@@H](C)CO)C[C@H]2C)cc1 do in these assays?
RAD54 inh: -5.8; CASP6 VEID inh: 1.9; RAD52 inh: -0.3

Results for Cc1noc(C)c1NC(=O)Nc1ccc2c(c1)C(=O)N([C@H](C)CO)C[C@@H](C)[C@H](CN(C)C(=O)Nc1ccc(C(F)(F)F)cc1)O2 ?
RAD54 inh: -6.4; CASP6 VEID inh: -1.1; RAD52 inh: 9.0

What do the screens show for `COCC(=O)N1[C@@H](CO)[C@@H](c2ccc(-c3cccc(OC)c3)cc2)C12CN(C(C)=O)C2`?
CASP6 VEID inh: -0.5; RAD52 inh: -13.4

How did Oc1ccc(Cl)cc1CNc1cccc2cccnc12 do in these assays?
NSD2 HMT inh: 2.9; RAD54 inh: 6.3; CASP6 VEID inh: 83.9*; N-glyco inh: 12.9; RAD52 inh: -6.7

What do the screens show for `COc1ccc2c3c(n(C)c2c1)[C@H](CO)NCC31CCN(CC2CC2)CC1`?
CASP6 VEID inh: -0.8; RAD52 inh: 62.8*

Results for CCN1CCN(c2nc3c(c(=O)[nH]c(=O)n3C)n2CCCc2ccccc2)CC1 ?
NSD2 HMT inh: 0.3; RAD54 inh: 2.8; CASP6 VEID inh: 0.3; N-glyco inh: -0.9; RAD52 inh: 0.8

How did COc1ccc(-c2nn(-c3ccccc3)cc2N)cc1 do in these assays?
NSD2 HMT inh: 62.7*; CASP6 VEID inh: -3.6; N-glyco inh: 0.4; RAD52 inh: -5.7

Results for Cn1cc2ccc([N+](=O)[O-])cc2n1 ?
NSD2 HMT inh: 28.8; CASP6 VEID inh: -0.2; N-glyco inh: 0.0; RAD52 inh: -7.0

What do the screens show for `NC(=O)c1cc(N)ccc1N1CCCC1`?
NSD2 HMT inh: 50.8*; RAD54 inh: 11.6; CASP6 VEID inh: 5.1; N-glyco inh: 0.2; RAD52 inh: 8.4
